High-throughput results: PubChem BioAssay, several laboratories
MEKK2 mut-MEK5 – signal of MEK5 binding to mutant human MEKK2 PB1 domain. bead flow cytometry, Alexa488-MEK5 binding to MEKK2 mutant. percent response, % at 10 µM. 290,000 tested, 0.35% active; in the data active means percent response above about 24%, passing the limit was not always enough
NRP1-CendR mod – modulators of CendR peptide binding to human neuropilin-1; O14786; FAM-RPARPAR peptide binding to NRP-1, fluorescence polarization; inhibition, % at 25 µM; 360,000 tested, 0.85% active;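 active means inhibition or corrected inhibition above about 18%, plus a signal ratio from 0.5 to 1.5, limit read from the data, passing the limit was not always enough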
MEKK3 PB1 HTS – MEKK3-MEK5 PB1 interaction, increase or decrease | Q99759 | bead-based flow cytometry, Alexa488-MEK5 binding to MEKK3; actives lie on both sides; 0 = blocked by unlabeled MEK5, 100 = vehicle | binding response (% of control), % at 10 µM | 290,000 tested, 1.4% active | AID 1529;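 active means binding response more than 3 SD above or below the average of its plate-row segment, actives on both sides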;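 further: Alexa488 bead fluorescence after subtracting the streptavidin-only scavenger bead signal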
Target sequence (Q99759 whole entry, looked up): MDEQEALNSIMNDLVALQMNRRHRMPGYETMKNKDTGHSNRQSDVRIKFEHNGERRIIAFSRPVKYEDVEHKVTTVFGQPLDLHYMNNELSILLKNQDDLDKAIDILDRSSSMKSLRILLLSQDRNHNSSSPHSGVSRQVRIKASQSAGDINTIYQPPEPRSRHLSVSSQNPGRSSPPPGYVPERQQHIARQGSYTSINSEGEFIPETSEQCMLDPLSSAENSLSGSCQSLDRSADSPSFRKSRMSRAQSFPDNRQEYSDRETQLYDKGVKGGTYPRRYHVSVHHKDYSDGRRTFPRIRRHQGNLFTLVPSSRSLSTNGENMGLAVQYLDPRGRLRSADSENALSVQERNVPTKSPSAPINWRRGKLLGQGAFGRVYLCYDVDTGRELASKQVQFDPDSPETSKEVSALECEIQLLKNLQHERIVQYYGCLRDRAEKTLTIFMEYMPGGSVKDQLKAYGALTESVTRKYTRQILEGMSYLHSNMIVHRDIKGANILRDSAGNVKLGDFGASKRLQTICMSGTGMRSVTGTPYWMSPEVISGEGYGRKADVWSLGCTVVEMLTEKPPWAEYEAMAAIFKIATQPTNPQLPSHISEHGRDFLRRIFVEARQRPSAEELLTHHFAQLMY
SKN-1 block – blocks SKN-1 activity in C. elegans; C. elegans VP596 Pgst-4::GFP/RFP ratio, acrylamide-induced, 24 h; inhibition, % at 21.8 µM; 360,000 tested, 0.49% active;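 active means interference check ratio from 0.5 to 1.5 plus GFP to RFP signal ratio inhibition reaching or exceeding a fixed threshold, cut at about 30% in these data, passing the limit was not always enough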
MEKK2wt PB1 HTS – raises or lowers MEK5 binding to wildtype human MEKK2 PB1 domain; bead flow cytometry, Alexa488-MEK5 binding to MEKK2 WT; actives lie on both sides; AID 1531; Q9Y2U5; binding response (% of control), % at 10 µM; 290,000 tested, 1.1% active; in the data active means binding response below about 67% or above about 130%
MEKK2wt confirm – raises or lowers MEK5 binding to wildtype human MEKK2, retest. shares compounds with MEKK3 PB1 HTS. bead flow cytometry, Alexa488-MEK5 binding to MEKK2 WT; actives lie on both sides. binding response (% of control), % at 10 µM. 5,900 tested, 2.4% active; in the data active means binding response below about 16% or above about 210%; inactive means in between
MEKK2mut-MEK5 – signal of MEK5 binding to mutant human MEKK2, retest; shares compounds with MEKK3 PB1 HTS; bead flow cytometry, Alexa488-MEK5 binding to MEKK2 mutant; percent response, % at 10 µM; 5,900 tested, 2% active; AID 1893; in the data active means percent response mostly above about 71%, no sharp cut-off; inactive means mostly below about 38%;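 further: higher means compound restores mutant binding toward wildtype level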
MEKK3-MEK5 inh – MEKK3-MEK5 PB1 inhibition, single concentration confirmation. binding response (% of control), % at 10 µM. 5,900 tested, 1.8% active. shares compounds with MEKK3 PB1 HTS. AID 1894. bead flow cytometry, Alexa488-MEK5 binding to MEKK3; active compounds read low;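 active means binding response below 72% of control, or above a set upper limit, though filed actives all read lower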;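 further: 100% = DMSO only wells and 0% = binding blocked by excess unlabeled MEK5; lower values mean stronger disruption of MEK5 binding to MEKK3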
An asterisk follows results filed as active; / = no result shown; [ ] = another dose, or the depositor's remark. Shown are actives, neighbours in structure and some others; about 3.2% of the full set was active somewhere.

SMILES	MEKK2 mut-MEK5	NRP1-CendR mod	MEKK3 PB1 HTS	SKN-1 block	MEKK2wt PB1 HTS	MEKK2wt confirm	MEKK2mut-MEK5	MEKK3-MEK5 inh
O=C(NCc1ccc(F)cc1)C1CCCN(S(=O)(=O)c2ccc(Br)s2)C1 (stereo not drawn)	3	-1	106	-3	104	/	/	/
O=C1NN=C2CCCCCCCCCCC12 (stereo not drawn)	/	-1	/	13	/	/	/	/
COc1ccc(-c2nc(CN3CCN(c4cc(C)nc(C)c4)CC3)c(C)o2)c2ccccc12	-6	-4	107	-4	158*	161	26	106
O=C(O)C1C2C=CC(C2)C1C(=O)NCCCN1CCOCC1 (stereo not drawn)	-1	15	97	0	92	/	/	/
O=C(COC(=O)Cc1ccccc1[N+](=O)[O-])NCc1ccc(Cl)cc1	0	-8	143*	5	107	109	1	106
Cc1n[nH]c(C)c1N1C(=O)c2cccc3c(N4CCCCCC4)ccc(c23)C1=O	40*	124	113	5	67*[inhibitor]	91	-7	96
COc1ccc(-c2csc(NC(=O)CS(=O)(=O)c3ccccc3)n2)cc1	/	2	/	16	/	/	/	/
CNC(=O)C[C@@H]1C(=O)N(c2ccc(OC)cc2)CC1(C)C	/	-5	/	8	/	/	/	/
Cc1ccc(O)c(N=Nc2ccc(S(=O)(=O)N3CCCC3)cc2)c1	27	11	132*	-7	120	102	1	101
CCOC(=O)C1=C(C)NC(C)=C(C(=O)OCC)C1C(=O)OCC(=O)NCc1ccccc1OC	/	9	/	3	/	/	/	/
Cc1ccc(C2OC34CCCCCC3C(C#N)(C(=N)O4)C2(C#N)C#N)cc1 (stereo not drawn)	-2	-2	56*[inhibitor]	13	88	99	1	103
CN(C)C(=S)NC(=S)Nc1ccc2ccccc2c1	/	17	/	-14	/	/	/	/
O=C(N1CCOCC1)N1CCN(c2ccccn2)CC1	11	-1	98	-3	100	/	/	/
C/C(=N/NC(=O)c1ccncc1)c1cc2ccc(O)cc2oc1=O	16	121	103	-151	156*	88	-9	91
O=C(NC1CCCC1)c1ccccc1OCc1ccccc1	-3	-2	63*[inhibitor]	-3	84	145	25	111
CCC[C@H](CN[C@@H](CNC)[C@H](C)O)NCCc1ccc(OC)cc1	-4	-1	101	5	107	/	/	/
c1ccc(N/N=C2\CCCc3ccccc32)nc1	2	6	101	15	99	/	/	/
Cn1ncc(C(=O)Nc2ccc(Cl)cc2)c1C(F)(F)F	-32	-5	74*[inhibitor]	2	76	104	6	107
COc1cccc(C=NNC(=O)CCCC(=O)NN=Cc2cccc(OC)c2)c1	/	11	/	-3	/	/	/	/
CSc1nnc(-c2ccco2)n1-c1ccccc1	12	3	123*	17	124	109	5	105
CC1(C(=O)N/N=C/c2ccc([N+](=O)[O-])o2)CC1(Br)Br (stereo not drawn)	1	8	132*	2	103	101	-4	104
CCOC(=O)C1(C)NC(c2ccccc2F)C2C(=O)N(CC)C(=O)C21 (stereo not drawn)	-13	9	101	-16	89	/	/	/
O=C(Nc1ccc2c(c1)CCC2)c1ccccc1F	0	4	135*	21	103	104	4	104
O=C(NCCN1CCCCCC1)c1ccc(CS(=O)(=O)c2ccc(Br)cc2)o1	26*	-4	99	-1	169*	183	59	113
Cc1nn2c(N)c(-c3ccccc3)cnc2c1-c1ccccc1	4	15	90	9	97	/	/	/
SMILES	MEKK2 mut-MEK5	NRP1-CendR mod	MEKK3 PB1 HTS	SKN-1 block	MEKK2wt PB1 HTS	MEKK2wt confirm	MEKK2mut-MEK5	MEKK3-MEK5 inh
CCOc1cc(CNC2CCCC2)cc(Cl)c1OCc1ccccc1	22	-2	105	56*	141*	115	19	103
CCCCC(=O)NCCNc1nc2c(c(=O)n(C)c(=O)n2C)n1Cc1ccccc1	-14	6	2.0*[inhibitor]	6	2.0*[inhibitor]	109	5	104
CCOCCCNC(=S)NC1CC2CCC(C1)N2Cc1ccccc1 (stereo not drawn)	-8	-3	105	1	98	/	/	/
Cc1cc(OCC(=O)NC2CCCCC2)ccc1Cl	2	-11	147*	-1	105	107	3	102
Cc1[nH]c2ccccc2c1/C=N/Nc1ccccc1[N+](=O)[O-]	6	7	67*[inhibitor]	10	92	119	9	96
COc1cc(CNCc2cccs2)ccc1OCc1cccs1	-27	-4	2.0*[inhibitor]	-4	-1.0*[inhibitor]	122	12	102
CC(=O)N1CCc2cc(S(=O)(=O)CCC(=O)N3CCc4ccccc4C3)ccc21	-12	-6	17*[inhibitor]	6	22*[inhibitor]	103	2	103
CC1=CC(=O)C2(C)C(C)=C(C)C12C (stereo not drawn)	/	0	/	17	/	/	/	/
Cc1cccc(NC(=O)/C(C#N)=C/c2ccc(Sc3ccccc3)o2)c1C	-1	-4	128*	-2	99	99	0	104
S=c1[nH]nc(SCc2ccccc2)c2[nH]cnc12	/	-2	/	4	/	/	/	/
Cc1noc(C)c1COc1ccc(C(=O)OC(C)C(=O)Nc2ccc(S(=O)(=O)N3CCOCC3)cc2)cc1 (stereo not drawn)	2	-68	152*	0	105	99	-2	104
COc1ccccc1CCn1cnc2c3cc(C)ccc3n(C)c2c1=O	-16	2	2.0*[inhibitor]	-20	2.0*[inhibitor]	104	3	103
Nc1nonc1C(=O)NCCNCc1ccccc1OCc1ccccc1F	8	17	123*	-6	124	113	14	103
CC(=O)c1cccc(OCC(O)CNCC2COc3ccccc3O2)c1 (stereo not drawn)	-20	10	85	10	90	/	/	/
COc1ccc(NS(=O)(=O)c2cc([N+](=O)[O-])ccc2N/N=C/c2c(C)[nH]c3ccccc23)cc1	/	-97	/	7	/	/	/	/
COc1ccc([C@@H]2CC(=O)c3c(O)cc(O)cc3O2)cc1O	/	-2	/	-3	/	/	/	/
CC(C)C(=O)Nc1ccc(N2CCCC2)c(Cl)c1	3	-11	151*	-2	123	102	-1	99
CN(C)c1cc2c3ccccc3n(C)c2cc1N	/	-12	/	14	/	/	/	/
